Records with an inconclusive call do not appear. A call without a number means that no potency is given here. Unmarked numbers belong to inactive results. The source made the active and inactive calls. Calls come from the whole dose curve; as a rule, active = well fitted curve in the direction sought with a large enough effect; inconclusive = small, poorly fitted or top-dose-only effect, or another doubt; inactive = no such curve, though single readings can be large; an effect the other way counts as inactive or inconclusive.
Experiments:
[1] = system: Zika virus NS2B-NS3 protease; assay: Primary screen GU AMC qHTS for Zika virus inhibitors (AID 1347154); settings: Zika NS2B-NS3 unlinked protease, AMC fluorogenic substrate; series mostly up to 54.1 µM; note: nearly all actives have a fitted effect of over 70% in size
Procedure, shortened: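 Unlinked Zika NS2B hydrophilic domain–NS3 protease complex at 25 nM in 10 mM Tris-HCl pH 8.0, 0.01% Tween 20, with an AMC peptide substrate. Fluorescence change (340/450 nm) over 15 min at room temperature, normalized to controls, fitted to 4-parameter Hill.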

[2] = system: Zika virus NS2B-NS3 protease (unlinked complex); assay: Primary screen GU Rhodamine qHTS for Zika virus inhibitors: Unlinked NS2B-NS3 protease assay (AID 1347159); settings: Recombinant ZIKV NS2B-NS3 protease, Rhodamine110 substrate fluorescence; series mostly up to 107 µM; note: nearly all actives have a fitted effect of over 60% in size
Procedure, shortened: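 Enzyme 25 nM in Tris-HCl pH 8.0 + 0.01% Tween 20; compounds up to 114 microM, 15 min RT dark; + Rhod110 substrate 1.5 microM; read t0 and 15 min; delta fluorescence → % inhibition → 4-parameter Hill fit.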

[3] = system: Zika virus NS2B-NS3 protease (linked construct); assay: Primary screen NINDS Rhodamine qHTS for Zika virus inhibitors (AID 1347160); settings: purified NS2B-NS3 protease, Rhodamine110 substrate fluorescence; series mostly up to 57.1 µM; note: nearly all actives have a fitted effect of over 55% in size
Procedure, shortened: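 Enzyme (25 nM, linked NS2B-NS3) was preincubated 15 min with compound in 10 mM Tris-HCl pH 8.0, 0.01% Tween 20. Rhodamine110 substrate (1.5 microM) was then added and fluorescence read at start and after 15 min.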

[4] = system: Zika virus NS2B-NS3 protease (linked); assay: 384 well plate NINDS AMC confirmatory qHTS for Zika virus inhibitors (AID 1347163); settings: Recombinant NS2B-NS3 protease, Ac-VKTGKR-AMC fluorescence; series mostly up to 100 µM; note: potency is the fitted concentration of half-maximal effect; nearly all actives have a fitted effect of over 50% in size
Procedure, shortened: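 Enzyme (5, 30 or 60 nM final) first met test compounds for ~15 min. The AMC-tagged peptide Ac-VKTGKR-AMC followed at 30 microM. Fluorescence was then recorded at 25 min and scaled against no-enzyme and no-inhibitor wells.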

## CN(C)C(=O)CNC(=O)Cc1ccccc1
[1]
  Potency: inactive
[2]
  Potency: inactive
[3]
  outcome: inactive

## CN1[C@@H]2CC[C@H]1CC(NC(=O)n1c(=O)[nH]c3ccccc31)C2 (some centres not stated)
[1]
  Potency: inactive
[3]
  outcome: inactive

## Brc1ccc([C@H]2CN3CCSC3=N2)cc1
[2]
  Potency: inactive
[3]
  outcome: inactive

## C=CC[N+]1([C@H]2C[C@H]3[C@@H]4CC[C@H]5C[C@H](OC(C)=O)[C@@H](N6CCCCC6)C[C@]5(C)[C@H]4CC[C@]3(C)[C@H]2OC(=O)CC)CCCCC1
[2]
  Potency: inactive
[3]
  outcome: inactive

## N[C@@H](Cn1ccc(=O)c(O)c1)C(=O)O
[2]
  activity change, negative = inhibition: 13% [at 11.5 µM]
[3]
  outcome: inactive [at 4.91 µM]

## C[C@H](CN1CCCC1)C(=O)c1ccc(C(F)(F)F)cc1
[1]
  Potency: inactive
[3]
  outcome: inactive

## CN(C)[C@@H]1C(=O)C(C(N)=O)=C(O)[C@@]2(O)C(=O)C3=C(O)c4c(O)cccc4C[C@H]3C[C@@H]12
[4]
  Potency: 126 µM (active)

## CN(C)c1cc2c(Nc3ccc4c(cnn4Cc4ccccc4)c3)ncnc2cn1
[3]
  outcome: inactive

## O=C1NC2CCCCN2C12CCN(CCCN1c3ccccc3CCc3ccc(Cl)cc31)CC2 (configuration not stated)
[2]
  Potency: inactive
[3]
  outcome: inactive

## COC(=O)C1=C(C)NC(COC(N)=O)=C(C(=O)OC(C)C)C1c1cccc(Cl)c1Cl (configuration not stated)
[2]
  Potency: inactive
[3]
  outcome: inactive

## O=C1CC[C@H](C(=O)N2CCCCC2)N1
[1]
  Potency: inactive
[2]
  Potency: inactive
[3]
  outcome: inactive

## COC(=O)C1=CO[C@@H](O)[C@@H]2C(CO)=CC[C@H]12
[3]
  outcome: inactive

## CCNC(=O)NCCCOc1cccc(CN2CCCCC2)c1
[1]
  Potency: inactive
[3]
  outcome: inactive

## CC(=O)OCC(=O)Nc1cc(C#N)cc(NC(=O)COC(C)=O)c1Cl
[2]
  Potency: inactive
[3]
  outcome: inactive

— PubChem BioAssay (NCATS)
